From PubChem BioAssay AID1159580 (chemical genetic matrix, 2015)
Values joined by “and” are separate entries in the source; they are usually repeats but may differ in a detail not shown here. Equal values may be shown once. Screen size: about 5,500 compounds; about 2,000 (36%) were called active. Inconclusive results (about 18%) are left out. No stated cut-off is given here; in the data, active means normalized growth mostly below about 0.91 (no sharp cut-off); inconclusive means no clear call, values can overlap the other calls; inactive means mostly above about 0.92. Some of the results follow.

Assay: chemical genetic growth profiling, strain panel (AID 1159580);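 further: tested at 20 µM; growth read once vehicle control cultures reached saturation at 30 °C; 1 = growth at the plate median or of vehicle wells; lower values mean less growth of the strain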
Conditions: S. cerevisiae deletion strains, growth OD

Measured: normalized growth

NCCc1cnc[nH]1
inactive: locus YAL021C, strain ccr4, hits give low values 1.01 | locus YAL026C, strain drs2, hits give low values 1.01 | locus YAL030W, strain snc1, hits give low values 1.01 | locus YAL040C, strain CLN3, hits give low values 0.978 | locus YBL061C, strain skt5, hits give low values 1.02 | locus YBR009C, strain hhf1, hits give low values 1 | locus YBR021W, strain FUR4, hits give low values 1 | locus YBR023C, strain chs3, hits give low values 1.02 | locus YBR171W, strain sec66, hits give low values 1.03 | locus YBR229C, strain ROT2, hits give low values 1.01 | locus YBR231C, strain swc5, hits give low values 0.976 | locus YBR279W, strain paf1, hits give low values 1.02 | locus YCL011C, strain gbp2, hits give low values 1.03 | locus YCL016C, strain dcc1, hits give low values 1.01 | locus YCL029C, strain bik1, hits give low values 1.01 | locus YCL061C, strain MRC1, hits give low values 1.02 | locus YCL069W, strain vba3, hits give low values 1.01 | locus YCR088W, strain abp1, hits give low values 1.01 | locus YDL005C, strain med2, hits give low values 1.02 | locus YDL035C, strain GPR1, hits give low values 0.988 | locus YDL040C, strain nat1, hits give low values 1.02 | locus YDL074C, strain BRE1, hits give low values 1 | locus YDL101C, strain DUN1, hits give low values 1.01 | locus YDL185W, strain tfp1, hits give low values 1.02 | locus YDL192W, strain arf1, hits give low values 1.03 | locus YDR001C, strain nth1, hits give low values 1.01 | locus YDR069C, strain doa4, hits give low values 0.993 | locus YDR101C, strain arx1, hits give low values 0.997 | locus YDR137W, strain rgp1, hits give low values 1.03 | locus YDR159W, strain sac3, hits give low values 0.995 | locus YDR162C, strain NBP2, hits give low values 0.998 | locus YDR195W, strain ref2 0.994 | locus YDR297W, strain sur2, hits give low values 1.04 | locus YDR318W, strain mcm21, hits give low values 1.02 | locus YDR334W, strain swr1, hits give low values 1.02 | locus YDR335W, strain msn5, hits give low values 1.02 | locus YDR363W, strain ESC2, hits give low values 0.998 | locus YDR388W, hits give low values 1.01 | locus YDR392W, strain spt3, hits give low values 1 | locus YDR502C, strain sam2, hits give low values 1.01 | locus YEL003W, strain gim4, hits give low values 1.03 | locus YEL037C, strain rad23, hits give low values 1.02 | locus YEL061C, strain CIN8 (second series), hits give low values 1.02 | locus YEL061C, strain CIN8, hits give low values 0.995 | locus YER002W, strain NOP16, hits give low values 0.994 | locus YER015W, strain faa2, hits give low values 1.01 | locus YER016W, strain bim1, hits give low values 1 | locus YER110C, hits give low values 1.02 | locus YER111C, strain swi4, hits give low values 1.02 | locus YER155C, strain BEM2 (second series), hits give low values 1.03 | locus YER155C, strain BEM2, hits give low values 1.01 | locus YER167W, strain BCK2, hits give low values 0.989 | locus YFR010W, strain ubp6, hits give low values 1.01 | locus YGL078C, strain dbp3, hits give low values 1.02 | locus YGL086W, strain mad1, hits give low values 1 | locus YGL167C, strain pmr1, hits give low values 1.01 | locus YGL173C, strain kem1, hits give low values 1 | locus YGL227W, strain vid30, hits give low values 1.01 | locus YGL240W, strain doc1, hits give low values 1.01 | locus YGL248W, strain PDE1, hits give low values 1.01 | locus YGL253W, strain hxk2, hits give low values 1.01 | locus YGR078C, strain PAC10, hits give low values 1 and 0.997 | locus YGR135W, strain pre9, hits give low values 1.02 | locus YGR252W, strain gcn5, hits give low values 1.04 | locus YHR013C, strain ard1, hits give low values 1.06 | locus YHR027C, strain rpn1, hits give low values 1.01 | locus YHR030C, strain SLT2, hits give low values 0.985 and 1 | locus YHR079C, strain IRE1 (second series), hits give low values 1.01 | locus YHR079C, strain IRE1, hits give low values 1.03 | locus YHR094C, strain hxt1, hits give low values 1.01 | locus YHR129C, strain ARP1, hits give low values 1.01 | locus YHR142W, strain chs7, hits give low values 1.01 | locus YHR200W, strain rpn10, hits give low values 1.02 | locus YIL066C, strain RNR3, hits give low values 1.01 | locus YIL073C, strain SPO22, hits give low values 1.03 | locus YIL125W, strain kgd1, hits give low values 1.02 | locus YIR030C, strain dcg1, hits give low values 1.01 | locus YJL092W, strain hpr5, hits give low values 1.02 | locus YJL095W, strain BCK1 (second series), hits give low values 1.02 | locus YJL095W, strain BCK1, hits give low values 1.01 and 0.999 | locus YJL115W, strain asf1, hits give low values 1.02 | locus YJL129C, strain trk1, hits give low values 1.03 | locus YJL134W, strain LCB3, hits give low values 0.995 | locus YJL154C, strain vps35, hits give low values 1.03 | locus YJL164C, strain tpk1, hits give low values 1.02 | locus YJL166W, strain qcr8, hits give low values 1.03 | locus YJL168C, strain set2, hits give low values 1.01 | locus YJL187C, strain SWE1 (second series), hits give low values 1 | locus YJL187C, strain SWE1, hits give low values 1.01 | locus YJR043C, strain POL32, hits give low values 1
